A selection: hits, their analogues and other compounds. The true share with any hit is near 2.2%.
Myeloid diff MLP – promotes myeloid progenitor differentiation; ER-HoxA9 myeloid progenitors, lysozyme-GFP differentiation, flow cytometry; calls only at 10 µM; 1% of 360,000 active;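 active = normalized GFP-positive differentiation at or above the plate's own cutoff, the solvent-only control mean plus 3 SD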;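 note: cells exposed to compound for four days before flow analysis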
Cardio protect – protects H9c2 cardiomyocytes from peroxide injury | protection from H2O2 cell death, % at 20 µM | AID 588492 | H2O2 injury protection, ATPLite, 2 h | 0.63% of 360,000 active;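 active = compounds giving at least 50% protection of heart cells from peroxide-induced death in the single-dose screen, raw or plate-pattern-corrected value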
beta cell repl – inducers of beta-cell replication in MIN6 cells; MIN6 cells proliferation, ATPlite luminescence, 48 h; cells starved in 0.2% serum; 100% = growth in 10% serum; proliferation, % at 10 µM; 0.29% of 330,000 active; AID 2380;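 active = compounds whose signal lies at least 3.5 SD above the mean of all wells on their plate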
ABCB6 inh 2 – human ABCB6 transporter inhibition | 0.19% of 360,000 active | K562-ABCB6 porphyrin accumulation, flow cytometry, 1 h; hits give low values | AID 602162 | fluorescence ratio to DMSO, % at 10 µM;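 active = fluorescence ratio to DMSO below 75%, the collection mean minus 3 SD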;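 note: signal is porphyrin accumulated inside mitochondria; lower ratio means ABCB6 inhibition with less porphyrin fluorescence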
Target sequence (Q9NP58 whole entry, looked up): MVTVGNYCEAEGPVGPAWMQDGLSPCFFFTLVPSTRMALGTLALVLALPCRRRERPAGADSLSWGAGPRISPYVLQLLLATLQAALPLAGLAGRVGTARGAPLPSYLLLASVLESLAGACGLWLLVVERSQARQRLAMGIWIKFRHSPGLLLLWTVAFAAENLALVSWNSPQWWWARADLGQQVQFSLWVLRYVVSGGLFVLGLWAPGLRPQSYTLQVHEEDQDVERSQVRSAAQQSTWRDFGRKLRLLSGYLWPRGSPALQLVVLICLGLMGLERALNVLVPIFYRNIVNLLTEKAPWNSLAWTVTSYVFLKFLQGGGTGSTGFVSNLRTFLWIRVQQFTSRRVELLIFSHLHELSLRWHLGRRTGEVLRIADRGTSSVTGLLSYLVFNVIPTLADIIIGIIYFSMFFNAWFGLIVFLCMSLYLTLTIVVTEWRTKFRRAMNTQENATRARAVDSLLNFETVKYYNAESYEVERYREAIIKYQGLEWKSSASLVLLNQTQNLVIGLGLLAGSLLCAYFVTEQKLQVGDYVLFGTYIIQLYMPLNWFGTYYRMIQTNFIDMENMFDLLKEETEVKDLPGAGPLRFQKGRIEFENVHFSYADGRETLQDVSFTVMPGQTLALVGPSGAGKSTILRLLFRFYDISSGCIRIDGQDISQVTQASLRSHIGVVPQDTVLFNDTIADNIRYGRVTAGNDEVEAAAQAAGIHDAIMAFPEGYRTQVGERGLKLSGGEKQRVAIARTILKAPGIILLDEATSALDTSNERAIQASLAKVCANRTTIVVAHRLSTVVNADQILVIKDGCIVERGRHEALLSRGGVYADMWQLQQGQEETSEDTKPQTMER
iPSC survival up – enhancers of human iPSC single-cell survival. hiPSC single-cell survival, ATPlite luminescence; 100% = ROCK inhibitor wells, 0% = DMSO. survival enhancement, % at 20 µM. 0.044% of 360,000 active. AID 602274; in the data active = survival enhancement above about 18%;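 note: cells exposed to compounds for 16 hours before the ATP read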
Myeloid diff – myeloid differentiation induction; shares compounds with Myeloid diff MLP; ER-HoxA9 myeloid progenitors, GFP/Mac1 double-positive flow; calls only; 2% of 2,300 active; AID 651706;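 active = share of green or green-and-red cells above 9 and 9% in run 1 or 4 and 3% in run 2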
GFP autofluor – flagged as fluorescent in myeloid differentiation counter-screen; shares compounds with Myeloid diff MLP; fluorescence response, % (concentration not given with the values); ER-HoxA9 myeloid progenitors, no estrogen, GFP autofluorescence flow cytometry; vehicle wells 0%, positive control 100%; 7.4% of 2,300 active;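 active = over 5% cells positive for green fluorescent reporter, or over 2% positive for both it and APC stain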
Hits are given with their value; i = inactive; nt = no result given; + = active, no number.

SMILES | Myeloid diff MLP | Cardio protect | beta cell repl | ABCB6 inh 2 | iPSC survival up | Myeloid diff | GFP autofluor
O=C(Nc1ccc(-c2nc3c(ccc4ccccc43)o2)cc1)c1ccco1 | + | i | i | i | i | i | i
Cc1cccc(NC(=O)/C(C#N)=C/c2ccc(F)cc2)n1 | i | i | i | i | i | nt | nt
Cn1cc(C(=O)NCCc2ccccc2)c(=O)c2cc(S(=O)(=O)N3CCOCC3)ccc21 | i | i | nt | i | i | nt | nt
NNc1nc2c(F)cc(F)cc2s1 | + | i | i | i | i | i | i
CCCNC(=O)NC(=O)CSc1nc2ccccc2n1CC(C)C | i | i | i | i | i | i | i
CC1CCCN(S(=O)(=O)c2ccc(C(=O)Nc3nnc(-c4ccccn4)o3)cc2)C1 (configuration not stated) | i | i | i | i | i | nt | nt
Cc1cc(NC(=O)CN2CCC(n3nnc4cc(C(F)(F)F)ccc43)CC2)no1 | + | i | i | i | i | i | i
O=C(CSc1nnnn1-c1ccccc1)NCC1(N2CCOCC2)CCCCC1 | i | i | i | i | i | i | i
COc1ccc(S(=O)(=O)N(c2onc(C)c2Cl)S(=O)(=O)c2ccc(OC)cc2)cc1 | i | i | i | i | i | i | i
CCN1C(=O)[C@H]2[C@@H](c3ccc(C)cc3)N3C(=O)N(c4cccc(Br)c4)C(=O)[C@@]3(CC(C)C)[C@H]2C1=O | i | i | i | i | i | nt | nt
COc1ccc(-n2c(Cc3cccn3C)nnc2SCC(=O)Nc2ccccc2)cc1 | i | i | i | i | i | nt | nt
C/C(=N/Nc1ccc([N+](=O)[O-])cc1)c1ccc(C)cc1C | i | i | i | i | i | nt | nt
CCN1/C(=C\C=C2\C(=O)N(C)C(=S)N2C)Sc2ccccc21 | i | i | i | i | i | i | i
CCOc1cc(NC(=S)NCC2CCCO2)c(OCC)cc1NC(=O)c1ccc(F)cc1 (configuration not stated) | i | i | i | i | i | nt | nt
O=S(=O)(c1ccc(Cl)cc1)N1CCCC1c1nc(-c2cccc(Cl)c2)no1 (configuration not stated) | i | i | i | i | i | nt | nt
CC(C)c1nc(SCC(=O)N2CCCC2)c2c(=O)n(C)c(=O)n(C)c2n1 | + | i | i | i | i | i | i
CCCCCCCCC1=NCCc2c1[nH]c1ccccc21 | i | i | i | i | i | i | i
O=C(CCc1nc2ccccc2c(=O)[nH]1)OCc1ccccc1F | i | i | i | i | i | nt | nt
Cc1cc(C)c(C#N)c(SCC(O)CS(=O)(=O)Cc2ccccc2)n1 (configuration not stated) | i | i | i | i | i | i | i
c1ccc(COc2ccc(-c3cc4nc(NCCCn5ccnc5)ccn4n3)cc2)cc1 | i | i | nt | i | i | i | i
O=C(O)c1cccnc1Nc1ccc(Cl)cc1 | + | i | i | i | i | + | i
CCN(CC)CCOC(=O)c1ccc(N/C=C(/C#N)c2nc(-c3ccc(OC)c(OC)c3)cs2)cc1 | i | i | i | i | i | i | i
CC(Oc1ccc(Br)cc1)C(=O)Nc1nc(-c2ccccn2)cs1 (configuration not stated) | + | 49 | i | i | i | i | i
CCN1CCc2c(sc(NC(=O)c3ccc(S(=O)(=O)N(CC)c4ccccc4)cc3)c2C(N)=O)C1 | + | i | i | i | i | i | 15
CC(C(=O)N1CCc2ccccc21)N1CCN(S(=O)(=O)c2ccc(C(F)(F)F)cc2)CC1 (configuration not stated) | i | i | i | i | i | nt | nt
SMILES | Myeloid diff MLP | Cardio protect | beta cell repl | ABCB6 inh 2 | iPSC survival up | Myeloid diff | GFP autofluor
Nc1ccc2nn(-c3ccccc3)nc2c1 | i | i | i | i | i | i | i
COCCNC(=O)COC(=O)/C=C/c1c(C)nn(Cc2ccc(Cl)cc2Cl)c1Cl | i | i | i | i | i | nt | nt
C[C@H](O)[C@@H]1CN2CCc3c([nH]c4ccccc34)[C@@H]2C[C@@H]1N(C)C(=S)NCCc1ccccc1 | + | i | nt | i | i | i | i
Nc1nnc(CCOc2ccccc2Cl)s1 | i | i | i | i | i | i | i
C#CC[N+]1(CC#Cc2cccc(C)c2)CCCCC1 | i | i | i | i | i | i | i
CCOP(=O)(OCC)C(NC(=O)Nc1ccc(C)cc1)C(N)=O (configuration not stated) | + | i | i | i | i | i | i
Cc1ncsc1CCSc1nc2ccccc2c(=O)n1C | i | i | i | i | i | i | i
Cc1ccc(S(=O)(=O)c2cc3c(=O)n4ccccc4nc3n(Cc3ccco3)c2=N)cc1 | i | i | i | i | i | i | i
CCOc1ccccc1N(CC(=O)NC1CCCCC1)S(=O)(=O)c1ccc(C)cc1 | + | i | i | i | i | i | i
CC(C)(C)NS(=O)(=O)c1ccc(CCC(=O)N2CCOCC2)cc1 | i | i | i | i | i | nt | nt
CN(C)CC(C)(C)CNCc1cc(=O)oc2ccc3ccccc3c12 | i | i | i | i | i | nt | nt
NC(=O)Nc1ccc(Oc2c(F)c(F)c(F)c(F)c2F)cc1 | i | i | i | i | i | i | i
C=CCn1c(C)cc(C(=O)COC(=O)/C=C/c2ccc(OC)cc2)c1C | i | i | i | i | i | nt | nt
CC(C(=O)N1CCc2ccccc21)N1CCN(c2cccc(C(F)(F)F)c2)CC1 (configuration not stated) | + | i | i | i | i | i | i
COc1ccc(-c2ccc3[nH]c4c(c3c2)CCN2C[C@@H]([C@H](C)O)[C@@H](N(C)C(=O)Nc3cc(Cl)cc(Cl)c3)C[C@@H]42)cc1 | + | i | nt | i | i | i | i
CN1CCN(c2ccccc2/C=C2/C(=O)Nc3ccccc32)CC1 | i | i | i | i | i | i | 83
CCCc1c(NC(=O)Nc2ccc(F)cc2)cnn1-c1ccccc1 | + | i | i | i | i | i | i
C=Cn1cc(CNC[C@H]2O[C@@H](n3cnc4c(=O)[nH]c(N)nc43)[C@H](O)[C@@H]2O)c(C)n1 | i | i | nt | i | i | nt | nt
Cc1ccc(S(=O)(=O)N2CCOCC2)cc1NC(=O)CN1CCN(c2ccc(O)cc2)CC1 | i | i | i | i | i | nt | nt
COc1ccccc1CCc1nnc(N)s1 | i | i | i | i | i | nt | nt
Cc1cccc2nc(CSc3nnc(N)s3)cn12 | i | i | i | i | i | nt | nt
COc1ccc(NC(=O)c2onc(C)c2Cl)cc1 | i | i | i | i | i | nt | nt
CC(=O)Nc1nc(C)c(Oc2ccc(Cl)cc2)c(=O)[nH]1 | i | i | i | i | i | nt | nt
C=C(C(=O)c1ccccc1)C(C)CC(=O)c1ccccc1 (configuration not stated) | i | i | i | i | i | i | 99
COc1ccc([C@H]2C[C@H](n3cc(-c4ccc(F)cc4)nn3)[C@@H](O)CN2CC2CCCCC2)cc1 | + | i | nt | i | i | i | i
COc1ccccc1NC(=O)N1CCN(c2cc(-c3ccccc3)nc3ncnn23)CC1 | i | i | i | i | i | i | i
COc1cc(NC(=S)Nc2cccc(Cl)c2Cl)c(OC)cc1Cl | i | i | i | i | i | nt | nt
CCOC(=O)CC1=C(C(=O)OCC)C(c2cccnc2)C(C#N)=C(N)O1 (configuration not stated) | i | i | i | i | i | nt | nt

From PubChem
